Results as given in PubChem BioAssay (NCI).
The panel holds about 83,000 compounds, 20% with a hit somewhere; the sample as a whole holds those more often.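 In brief: 96-well plates, 48 h treatment, single concentration, percent growth endpoint.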 Active and inactive are the calls of the source. The calls were made as follows: active = growth percent below 10; inactive = the rest.

Experiments:
Experiment in all cases: NCI-60 one-dose screen, 48 h (100 = growth as untreated, 0 = no growth, -100 = all killed)
Settings in all cases: 10 µM unless noted
SK-MEL-2 melanoma = test system: SK-MEL-2 melanoma
EKVX NSCLC = test system: EKVX NSCLC
SN12C renal = test system: SN12C renal
UO-31 renal = test system: UO-31 renal
TK-10 renal = test system: TK-10 renal
ACHN renal = test system: ACHN renal
CAKI-1 renal = test system: CAKI-1 renal
CCRF-CEM leukemia = test system: CCRF-CEM leukemia
MOLT-4 leukemia = test system: MOLT-4 leukemia
A498 renal = test system: A498 renal

Measured: growth

COc1ccc(/C=N\N2CCOCC2)cc1OC1CCCC1
inactive: SK-MEL-2 melanoma 106% | EKVX NSCLC 89.4% | SN12C renal 101% | UO-31 renal 82% | TK-10 renal 101% | ACHN renal 104% | CAKI-1 renal 94.1% | CCRF-CEM leukemia 106% | MOLT-4 leukemia 122%

CC1SC(c2cccc(Oc3ccccc3)c2)N(CCc2cccs2)C1=O (centres undefined)
active: SK-MEL-2 melanoma -75.7% | EKVX NSCLC -24.1% | SN12C renal -86.3% | UO-31 renal -17.7% | TK-10 renal -16.2% | ACHN renal -12.8% | CAKI-1 renal -37.4% | A498 renal -56.6% | MOLT-4 leukemia -2.19%

CCOc1ccc(-c2cnnn2-c2nonc2-n2cccc2)cc1
inactive: SK-MEL-2 melanoma 18.3% | EKVX NSCLC 60.9% | SN12C renal 40.1% | UO-31 renal 29.8% | TK-10 renal 45.3% | ACHN renal 47.3% | CAKI-1 renal 46.4% | A498 renal 18.7%
active: MOLT-4 leukemia 8.83%

O=[N+]([O-])c1ccc2nc(N/N=C/c3ccc(O)cc3)sc2c1
active: SK-MEL-2 melanoma -0.896%
inactive: EKVX NSCLC 85.5% | SN12C renal 54.7% | UO-31 renal 27.5% | TK-10 renal 54% | ACHN renal 47% | CAKI-1 renal 23.2% | A498 renal 91.5% | MOLT-4 leukemia 24%

COC(=O)CCC(=O)c1ccccc1
inactive: SK-MEL-2 melanoma 110% | EKVX NSCLC 89.7% | SN12C renal 103% | UO-31 renal 118% | TK-10 renal 118% | ACHN renal 106% | CAKI-1 renal 96.8% | A498 renal 112% | CCRF-CEM leukemia 101% | MOLT-4 leukemia 101%

O=C1OCC2=C1C(c1ccc3c(c1)OCO3)CC(=O)N2c1cccc(Cl)c1 (centres undefined)
inactive: SK-MEL-2 melanoma 103% | EKVX NSCLC 96.3% | SN12C renal 95.9% | UO-31 renal 85.1% | TK-10 renal 99.6% | ACHN renal 103% | CAKI-1 renal 90.2% | A498 renal 84.6% | MOLT-4 leukemia 95.2%

Cn1cc(C(=O)NCCC(=N)N)cc1NC(=O)CN=C(N)N
inactive: SK-MEL-2 melanoma 105% | EKVX NSCLC 103% | SN12C renal 95.6% | UO-31 renal 84% | TK-10 renal 109% | ACHN renal 102% | CAKI-1 renal 99.1% | A498 renal 108% | CCRF-CEM leukemia 100% | MOLT-4 leukemia 103%

COc1ccc(C2SC(C)C(=O)N2CCc2cccs2)cc1OC (centres undefined)
inactive: SK-MEL-2 melanoma 93% | EKVX NSCLC 66.4% | SN12C renal 90.1% | UO-31 renal 79.2% | TK-10 renal 113% | ACHN renal 80.1% | CAKI-1 renal 73.2% | A498 renal 81.9% | CCRF-CEM leukemia 75.9% | MOLT-4 leukemia 64.7%

Clc1ccc2c(c1)C[C@H]1C[C@@H](c3cccs3)N2O1
inactive: SK-MEL-2 melanoma 113% | EKVX NSCLC 83.2% | SN12C renal 106% | UO-31 renal 93.4% | TK-10 renal 104% | ACHN renal 104% | CAKI-1 renal 94.4% | A498 renal 77.1% | CCRF-CEM leukemia 100% | MOLT-4 leukemia 89.3%

Nc1cc(Br)c(-c2nnc(CCC(=O)c3nc4ccccc4[nH]3)o2)c(Br)c1
inactive: SK-MEL-2 melanoma 34.3% | EKVX NSCLC 95.6% | SN12C renal 95.4% | UO-31 renal 47.4% | TK-10 renal 101% | ACHN renal 102% | CAKI-1 renal 90.5% | A498 renal 71.7% | MOLT-4 leukemia 68.2%

Cn1c(=O)c2c(-c3ccccc3F)n(-c3ccc4c(c3)OCO4)cc2n(C)c1=O
inactive: SK-MEL-2 melanoma 133% | EKVX NSCLC 87.6% | SN12C renal 90.4% | UO-31 renal 82.4% | TK-10 renal 115% | ACHN renal 100% | CAKI-1 renal 89.6% | A498 renal 69.5% | MOLT-4 leukemia 72.9%

COc1ccc2nc(-n3nc(C)cc3C)c(-n3nc(C)cc3C)nc2c1
inactive: SK-MEL-2 melanoma 111% | EKVX NSCLC 91.7% | SN12C renal 104% | UO-31 renal 86.5% | TK-10 renal 113% | ACHN renal 113% | CAKI-1 renal 93.4% | A498 renal 96.7% | MOLT-4 leukemia 104%

COc1cc(-c2nc(Nc3nc4ccccc4[nH]3)nc(N)c2C#N)cc(OC)c1OC
inactive: SK-MEL-2 melanoma 59.2% | EKVX NSCLC 74.5% | SN12C renal 92.8% | UO-31 renal 69.9% | TK-10 renal 80.6% | ACHN renal 61.7% | CAKI-1 renal 56.9% | CCRF-CEM leukemia 70.1%

COc1ccc(OC)c(C2C(C#N)=C(N)Oc3cc(O)ccc32)c1 (centres undefined)
inactive: SK-MEL-2 melanoma 96.5% | EKVX NSCLC 88.7% | SN12C renal 98% | UO-31 renal 81.7% | TK-10 renal 91.1% | ACHN renal 94.4% | CAKI-1 renal 73.5% | A498 renal 92.2% | MOLT-4 leukemia 88.2%

CCN1C(=O)C2(Nc3ccccc3S2)c2cc(C)ccc21 (centres undefined)
active: CCRF-CEM leukemia 9.42%
inactive: SK-MEL-2 melanoma 111% | EKVX NSCLC 103% | SN12C renal 97.7% | UO-31 renal 79.3% | TK-10 renal 107% | ACHN renal 94.2% | CAKI-1 renal 99% | A498 renal 138% | MOLT-4 leukemia 100%
